Assay results taken from publication PMC8769072, “Proteome‐scale mapping of binding sites in the unstructured regions of the human proteome” (Molecular Systems Biology, 2022).

The binders below were run against NEDD4 890-928, P46934.
Sequence of NEDD4 890-928, P46934 (P46934 890-928): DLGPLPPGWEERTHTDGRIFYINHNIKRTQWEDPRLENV

Selected by phage display, active:
SWNPPEYDGGAQISNY [TTN, Q8WZ42] confidence 2
NNPVLNDLPQYMPPDF [STPG4, Q8N801] confidence 3
LAGPESPPPPYSRLSP [SMAD6, O43541] confidence 3
RNSPPPYGFHLSPEEM [RHBDD1, Q8TEB9] confidence 2
KVVDIPTYEEAVSFPV [TMEM61, Q8N0U2] confidence 2
HLPQAPPYTDAPPAYS [DAZAP2, Q15038] confidence 3
SVVIPPPDYLEALSMG [BAIAP2L1, Q9UHR4] confidence 4
YLEDLPPPPEYELAPS [GRSF1, Q12849] confidence 2
RDPEPPEPPTYRAQGV [BSN, Q9UPA5] confidence 3
MDQNNSLPPYAQGLAS [TBP, P20226] confidence 2
DLHHTPGYPTPPPYPF [C11orf53, Q8IXP5] confidence 3
LALSDPGLEPPVYVPP [JCAD, Q9P266] confidence 3
RAQPPDYTFPSGSGAH [PI4K2A, Q9BTU6] confidence 2
VSNQPPKYTQPSLPSQ [ATN1, P54259] confidence 3
LEDVSKPPAYAYPATP [TNRC18, O15417] confidence 3
GKMSREPPPPYVTPAT [ESS2, Q96DF8] confidence 4

What follows are binders tested against PEX14 16-84, O75381.
Sequence of PEX14 16-84, O75381 (O75381 16-84): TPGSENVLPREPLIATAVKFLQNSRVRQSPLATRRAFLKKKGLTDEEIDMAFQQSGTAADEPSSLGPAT

Selected by phage display, active:
EWYEEHAREQEQQRQL [TPCN1, Q9ULQ1] confidence 2
STATSPDGGTTFEHLW [TP73, O15350] confidence 3
TELQQLWKEVTSAHTA [FOXP1, Q9H334] confidence 3
SPASWERLLAYGWSHA [MIR1-1HG, Q9H1L0] confidence 3
HGRYAEALEQHWQELQ [TONSL, Q96HA7] confidence 4
DSLQDSWATAAGTSRI [CPEB2, Q7Z5Q1] confidence 3
AGSQAQELAEAWEGAR [RIMBP3, Q9UFD9] confidence 2
AWIRDYSSGGSSRTLD [TNKS1BP1, Q9C0C2] confidence 2
DWSSQYSMVAGAGREN [LENG8, Q96PV6] confidence 3
HKLTEREWAEEWKHLN [CBFA2T3, O75081] confidence 3
SEQYDSLLRQMWERMD [GTPBP1, O00178] confidence 2
SWLASYLADADALPSA [CAMTA1, Q9Y6Y1] confidence 3
SSGGGSVTLDPLEHAW [SOWAHC, Q53LP3] confidence 3
EMGDWQEVWDENTGAY [FNBP4, Q8N3X1] confidence 3
EDVKRHSSASFENVWL [IRS1, P35568] confidence 3
VHDAVVNDNLETIWLL [BCORL1, Q5H9F3] confidence 3
SENESLWKEVSELRAK [HSF2, Q03933] confidence 3
TPLWEETMLKAWQHYL [WDFY4, Q6ZS81] confidence 2
QLWHHDYLLGHLDDEG [TTC31, Q49AM3] confidence 2
WSLELEDQERHFLQQA [NUP62, P37198] confidence 2
ELEDEWQEVMGRFEGD [NFKBIL1, Q9UBC1] confidence 4
DDLSVEWDAMGGKVQD [FSD1, Q9BTV5] confidence 4

These binders were tested against PDCD6IP 360-702, Q8WUM4.
Sequence of PDCD6IP 360-702, Q8WUM4 (Q8WUM4 360-702): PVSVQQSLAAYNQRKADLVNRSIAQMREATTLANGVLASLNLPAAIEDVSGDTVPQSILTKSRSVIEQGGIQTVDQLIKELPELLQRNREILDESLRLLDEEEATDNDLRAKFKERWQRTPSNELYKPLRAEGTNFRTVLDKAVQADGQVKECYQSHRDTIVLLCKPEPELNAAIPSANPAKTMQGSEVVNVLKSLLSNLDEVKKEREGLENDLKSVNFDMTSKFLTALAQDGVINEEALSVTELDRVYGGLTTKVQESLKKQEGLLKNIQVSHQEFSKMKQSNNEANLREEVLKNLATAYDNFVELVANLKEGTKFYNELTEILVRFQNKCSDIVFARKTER

Selected by phage display, active:
YPQDSLAQIKAVYANL [TSHZ1, Q6ZSZ6] confidence 2
FYLYPDLSRLSDPQVW [SLC6A11, P48066] confidence 3
YKLYPGLSSYHERVGN [SH3YL1, Q96HL8] confidence 3
DMPFDELLALYGYEAS [MIER2, Q8N344] confidence 2
VVEGPWTLAALYPALP [GDPD4, Q6W3E5] confidence 3
LGRDLYPNLAEERSRW [MCC, P23508] confidence 3
WYPSLATMQESLRVKQ [GADD45GIP1, Q8TAE8] confidence 3
YPSLTNLKAQADTARA [UVSSA, Q2YD98] confidence 2
LYPPLINLWEGDSEKD [LRRN1, Q6UXK5] confidence 4
FRVYPELPKPSISSNN [CEACAM5, P06731] confidence 3
LYPSTSSLLTNHQHEG [STAM, Q92783] confidence 3
GLYPQLAVPDAFNSSR [DHX34, Q14147] confidence 2

What follows are binders tested against OXSR1 434-527, O95747.
Sequence of OXSR1 434-527, O95747 (O95747 434-527): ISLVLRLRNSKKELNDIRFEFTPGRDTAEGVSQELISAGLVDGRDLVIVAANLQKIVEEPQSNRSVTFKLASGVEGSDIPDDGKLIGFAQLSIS

Selected by phage display, active:
RFEVAPAPEPASGAQK [PIK3R6, Q5UE93] confidence 3
FSRFSVSPALETPGPP [LMTK3, Q96Q04] confidence 2
DATLASGRFTISTLLS [SLC12A3, P55017] confidence 2
TKVGRFQVTTTANKVG [WNK1, Q9H4A3] confidence 4
MPTNFTVVPVEAHADG [SLC12A7, Q9Y666] confidence 2
SEEAKGRFRVNFVDPA [SLC12A2, P55011] confidence 2
TPTPAPFSRFTVSPAP confidence 3
NWNEWKTGRFLILQTE [DNAH2, Q9P225] confidence 3
SPAPTSRFSITHVSDS confidence 2
DSVPSNTNRFQVSVIN [SLC12A1, Q13621] confidence 4
SEEGKPQLVGRFQVTS [WNK4, Q96J92] confidence 4

What follows are binders tested against YAP1 169-207, P46937.
Sequence of YAP1 169-207, P46937 (P46937 169-207): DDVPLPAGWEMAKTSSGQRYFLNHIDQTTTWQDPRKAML

Selected by phage display, active:
SVVIPPPDYLEALSMG [BAIAP2L1, Q9UHR4] confidence 3
DLHHTPGYPTPPPYPF [C11orf53, Q8IXP5] confidence 3
VSNQPPKYTQPSLPSQ [ATN1, P54259] confidence 2
GKMSREPPPPYVTPAT [ESS2, Q96DF8] confidence 4
